# Assay results reported in ChEMBL document CHEMBL2218924, “A broad activity screen in support of a chemogenomic map for kinase signalling research and drug discovery” (Biochem J, 2013).
# What was measured:
# [1] = target: Rho-associated protein kinase 2 (Homo sapiens) (UniProt O75116); conditions: at 1 µM
# [2] = target: Rho-associated protein kinase 2 (Homo sapiens) (UniProt O75116); conditions: at 10 µM
# [3] = target: Macrophage-stimulating protein receptor (Homo sapiens) (UniProt Q04912); conditions: at 1 µM
# [4] = target: Macrophage-stimulating protein receptor (Homo sapiens) (UniProt Q04912); conditions: at 10 µM
# [5] = target: Proto-oncogene tyrosine-protein kinase ROS (Homo sapiens) (UniProt P08922); conditions: at 1 µM
# [6] = target: Proto-oncogene tyrosine-protein kinase ROS (Homo sapiens) (UniProt P08922); conditions: at 10 µM
# [7] = target: Ribosomal protein S6 kinase alpha-6 (Homo sapiens) (UniProt Q9UK32); conditions: at 1 µM
# [8] = target: Ribosomal protein S6 kinase alpha-6 (Homo sapiens) (UniProt Q9UK32); conditions: at 10 µM
# [9] = target: Proto-oncogene tyrosine-protein kinase receptor Ret (Homo sapiens) (UniProt P07949); conditions: at 1 µM
# Chain of Proto-oncogene tyrosine-protein kinase receptor Ret (Homo sapiens) (P07949 whole entry): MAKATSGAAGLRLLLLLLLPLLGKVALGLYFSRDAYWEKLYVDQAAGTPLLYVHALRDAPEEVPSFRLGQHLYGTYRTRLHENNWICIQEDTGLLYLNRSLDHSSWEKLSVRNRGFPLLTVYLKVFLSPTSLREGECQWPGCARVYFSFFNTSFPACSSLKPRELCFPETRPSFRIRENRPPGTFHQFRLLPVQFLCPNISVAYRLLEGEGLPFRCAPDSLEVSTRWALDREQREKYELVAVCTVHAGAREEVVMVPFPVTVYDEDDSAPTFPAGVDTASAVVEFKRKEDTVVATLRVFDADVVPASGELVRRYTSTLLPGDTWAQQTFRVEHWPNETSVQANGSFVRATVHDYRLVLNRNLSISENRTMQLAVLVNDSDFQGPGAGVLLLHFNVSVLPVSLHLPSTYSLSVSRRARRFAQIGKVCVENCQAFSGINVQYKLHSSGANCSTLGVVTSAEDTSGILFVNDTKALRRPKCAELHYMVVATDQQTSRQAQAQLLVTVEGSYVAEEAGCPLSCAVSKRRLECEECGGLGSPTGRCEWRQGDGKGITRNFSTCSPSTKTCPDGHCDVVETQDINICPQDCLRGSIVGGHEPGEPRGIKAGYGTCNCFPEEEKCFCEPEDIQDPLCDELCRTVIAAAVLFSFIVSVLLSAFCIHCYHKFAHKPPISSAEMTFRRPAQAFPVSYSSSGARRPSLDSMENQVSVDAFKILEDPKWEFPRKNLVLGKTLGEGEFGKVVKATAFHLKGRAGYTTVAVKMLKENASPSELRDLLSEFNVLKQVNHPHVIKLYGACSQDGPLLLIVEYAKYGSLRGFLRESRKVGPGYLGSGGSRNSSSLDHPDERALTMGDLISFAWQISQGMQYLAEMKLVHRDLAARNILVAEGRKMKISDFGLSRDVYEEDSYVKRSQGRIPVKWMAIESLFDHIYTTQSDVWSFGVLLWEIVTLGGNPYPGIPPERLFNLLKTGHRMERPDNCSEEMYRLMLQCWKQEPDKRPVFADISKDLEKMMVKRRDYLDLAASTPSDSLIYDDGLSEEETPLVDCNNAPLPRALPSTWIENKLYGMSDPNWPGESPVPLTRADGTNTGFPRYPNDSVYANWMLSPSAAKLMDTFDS
# [10] = target: Proto-oncogene tyrosine-protein kinase receptor Ret (Homo sapiens) (UniProt P07949); conditions: at 10 µM
# [11] = target: T1, Tyrosine-protein kinase receptor TYRO3 (Homo sapiens) (UniProt Q06418); conditions: at 1 µM
# T1 sequence (whole entry): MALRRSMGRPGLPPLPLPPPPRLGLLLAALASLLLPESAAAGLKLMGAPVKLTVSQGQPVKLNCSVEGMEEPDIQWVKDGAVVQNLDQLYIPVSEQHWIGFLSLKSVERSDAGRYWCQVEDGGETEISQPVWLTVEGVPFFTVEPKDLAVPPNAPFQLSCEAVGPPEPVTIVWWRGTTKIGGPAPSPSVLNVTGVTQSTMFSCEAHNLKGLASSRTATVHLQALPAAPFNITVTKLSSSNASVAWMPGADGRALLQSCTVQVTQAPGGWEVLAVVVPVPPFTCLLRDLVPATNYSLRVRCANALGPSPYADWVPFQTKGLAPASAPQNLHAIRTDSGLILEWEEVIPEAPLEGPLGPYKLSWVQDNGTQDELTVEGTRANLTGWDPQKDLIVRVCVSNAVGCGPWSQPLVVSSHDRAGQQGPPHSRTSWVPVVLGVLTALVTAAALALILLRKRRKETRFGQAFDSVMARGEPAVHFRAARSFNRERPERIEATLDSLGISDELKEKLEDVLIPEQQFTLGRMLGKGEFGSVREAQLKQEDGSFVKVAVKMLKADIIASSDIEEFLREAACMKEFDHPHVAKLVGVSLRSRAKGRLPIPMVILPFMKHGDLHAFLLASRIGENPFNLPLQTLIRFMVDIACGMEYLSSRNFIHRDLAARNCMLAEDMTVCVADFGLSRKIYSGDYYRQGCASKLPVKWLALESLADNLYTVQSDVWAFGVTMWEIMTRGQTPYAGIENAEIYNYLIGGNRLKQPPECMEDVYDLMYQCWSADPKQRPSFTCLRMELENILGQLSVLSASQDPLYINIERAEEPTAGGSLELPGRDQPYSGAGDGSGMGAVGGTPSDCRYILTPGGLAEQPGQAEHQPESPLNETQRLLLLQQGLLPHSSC
# [12] = target: T1, Tyrosine-protein kinase receptor TYRO3 (Homo sapiens); conditions: at 10 µM
# [13] = target: Ribosomal protein S6 kinase alpha-1 (Homo sapiens) (UniProt Q15418); conditions: at 1 µM
# Chain of Ribosomal protein S6 kinase alpha-1 (Homo sapiens) (Q15418 whole entry): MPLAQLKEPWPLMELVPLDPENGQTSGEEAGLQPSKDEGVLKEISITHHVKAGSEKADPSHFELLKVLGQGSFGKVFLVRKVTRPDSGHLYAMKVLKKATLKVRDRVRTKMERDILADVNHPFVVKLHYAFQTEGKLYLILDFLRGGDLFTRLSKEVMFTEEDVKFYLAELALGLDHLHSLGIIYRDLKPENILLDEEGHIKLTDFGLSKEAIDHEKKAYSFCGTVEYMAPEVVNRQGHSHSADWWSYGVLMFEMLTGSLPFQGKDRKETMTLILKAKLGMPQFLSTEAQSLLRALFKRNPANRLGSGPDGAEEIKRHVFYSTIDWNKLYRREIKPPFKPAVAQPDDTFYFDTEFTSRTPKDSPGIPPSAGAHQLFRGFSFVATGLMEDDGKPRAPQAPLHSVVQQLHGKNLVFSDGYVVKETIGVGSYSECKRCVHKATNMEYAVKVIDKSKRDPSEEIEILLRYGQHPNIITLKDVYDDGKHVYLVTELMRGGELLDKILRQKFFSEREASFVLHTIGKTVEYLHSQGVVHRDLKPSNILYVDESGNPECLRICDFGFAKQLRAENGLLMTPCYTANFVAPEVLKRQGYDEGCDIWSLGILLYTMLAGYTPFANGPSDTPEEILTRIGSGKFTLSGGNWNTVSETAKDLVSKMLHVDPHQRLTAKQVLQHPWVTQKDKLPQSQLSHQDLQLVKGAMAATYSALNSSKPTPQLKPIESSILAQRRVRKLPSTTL
# [14] = target: Ribosomal protein S6 kinase alpha-1 (Homo sapiens) (UniProt Q15418); conditions: at 10 µM
# [15] = target: Ribosomal protein S6 kinase alpha-3 (Homo sapiens) (UniProt P51812); conditions: at 1 µM
# Chain of Ribosomal protein S6 kinase alpha-3 (Homo sapiens) (P51812 whole entry): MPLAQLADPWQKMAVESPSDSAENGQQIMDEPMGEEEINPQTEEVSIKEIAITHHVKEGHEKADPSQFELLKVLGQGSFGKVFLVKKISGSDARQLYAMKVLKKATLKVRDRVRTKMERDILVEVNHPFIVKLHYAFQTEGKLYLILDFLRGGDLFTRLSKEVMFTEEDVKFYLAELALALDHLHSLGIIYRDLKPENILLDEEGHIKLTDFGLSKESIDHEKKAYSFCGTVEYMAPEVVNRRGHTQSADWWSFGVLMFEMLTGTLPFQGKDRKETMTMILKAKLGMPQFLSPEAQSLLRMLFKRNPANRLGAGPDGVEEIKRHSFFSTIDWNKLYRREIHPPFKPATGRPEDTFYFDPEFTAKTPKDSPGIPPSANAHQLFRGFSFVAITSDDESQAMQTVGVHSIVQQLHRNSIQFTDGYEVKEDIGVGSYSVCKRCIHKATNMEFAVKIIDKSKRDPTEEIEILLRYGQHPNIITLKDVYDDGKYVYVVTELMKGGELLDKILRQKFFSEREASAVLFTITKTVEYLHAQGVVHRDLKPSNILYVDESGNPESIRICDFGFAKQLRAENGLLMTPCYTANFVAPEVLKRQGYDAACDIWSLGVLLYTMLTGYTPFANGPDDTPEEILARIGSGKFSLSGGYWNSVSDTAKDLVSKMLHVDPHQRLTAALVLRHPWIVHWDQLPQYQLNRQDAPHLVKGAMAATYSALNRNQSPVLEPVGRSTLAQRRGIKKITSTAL
# [16] = target: Ribosomal protein S6 kinase alpha-3 (Homo sapiens) (UniProt P51812); conditions: at 10 µM
# [17] = target: Ribosomal protein S6 kinase alpha-2 (Homo sapiens) (UniProt Q15349); conditions: at 1 µM
# Chain of Ribosomal protein S6 kinase alpha-2 (Homo sapiens) (Q15349 whole entry): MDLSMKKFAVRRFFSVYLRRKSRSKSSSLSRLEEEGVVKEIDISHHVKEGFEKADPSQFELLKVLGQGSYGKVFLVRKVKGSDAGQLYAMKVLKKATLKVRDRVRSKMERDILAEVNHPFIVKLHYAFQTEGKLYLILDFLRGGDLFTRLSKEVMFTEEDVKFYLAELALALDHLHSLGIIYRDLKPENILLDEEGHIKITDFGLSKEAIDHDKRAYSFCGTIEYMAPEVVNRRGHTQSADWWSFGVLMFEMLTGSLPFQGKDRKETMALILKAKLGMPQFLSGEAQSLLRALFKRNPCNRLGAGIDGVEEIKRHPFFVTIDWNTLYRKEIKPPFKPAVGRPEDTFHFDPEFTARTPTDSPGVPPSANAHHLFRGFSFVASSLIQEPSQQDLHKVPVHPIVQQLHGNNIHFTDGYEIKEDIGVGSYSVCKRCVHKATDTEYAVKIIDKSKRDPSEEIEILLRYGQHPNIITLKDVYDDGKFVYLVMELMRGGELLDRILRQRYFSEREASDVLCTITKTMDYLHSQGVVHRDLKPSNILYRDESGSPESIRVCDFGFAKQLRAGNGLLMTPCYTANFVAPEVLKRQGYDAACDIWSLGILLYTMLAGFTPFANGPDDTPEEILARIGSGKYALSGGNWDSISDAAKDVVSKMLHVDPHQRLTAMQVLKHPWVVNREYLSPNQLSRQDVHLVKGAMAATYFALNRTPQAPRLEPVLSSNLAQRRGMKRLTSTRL
# [18] = target: Ribosomal protein S6 kinase alpha-2 (Homo sapiens) (UniProt Q15349); conditions: at 10 µM
# [19] = target: Mitogen-activated protein kinase 14 (Homo sapiens) (UniProt Q16539); conditions: at 1 µM
# Chain of Mitogen-activated protein kinase 14 (Homo sapiens) (Q16539 whole entry): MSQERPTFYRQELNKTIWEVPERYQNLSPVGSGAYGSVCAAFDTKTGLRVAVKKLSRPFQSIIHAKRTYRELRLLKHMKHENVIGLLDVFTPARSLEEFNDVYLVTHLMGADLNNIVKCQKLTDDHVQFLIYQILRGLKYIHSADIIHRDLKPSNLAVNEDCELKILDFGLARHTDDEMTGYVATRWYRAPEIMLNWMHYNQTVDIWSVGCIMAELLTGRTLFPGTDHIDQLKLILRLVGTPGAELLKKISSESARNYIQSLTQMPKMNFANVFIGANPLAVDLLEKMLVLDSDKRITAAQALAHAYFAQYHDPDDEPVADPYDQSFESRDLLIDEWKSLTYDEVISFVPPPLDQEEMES
# [20] = target: Mitogen-activated protein kinase 14 (Homo sapiens) (UniProt Q16539); conditions: at 10 µM
# Chain of Rho-associated protein kinase 2 (Homo sapiens) (O75116 whole entry, looked up): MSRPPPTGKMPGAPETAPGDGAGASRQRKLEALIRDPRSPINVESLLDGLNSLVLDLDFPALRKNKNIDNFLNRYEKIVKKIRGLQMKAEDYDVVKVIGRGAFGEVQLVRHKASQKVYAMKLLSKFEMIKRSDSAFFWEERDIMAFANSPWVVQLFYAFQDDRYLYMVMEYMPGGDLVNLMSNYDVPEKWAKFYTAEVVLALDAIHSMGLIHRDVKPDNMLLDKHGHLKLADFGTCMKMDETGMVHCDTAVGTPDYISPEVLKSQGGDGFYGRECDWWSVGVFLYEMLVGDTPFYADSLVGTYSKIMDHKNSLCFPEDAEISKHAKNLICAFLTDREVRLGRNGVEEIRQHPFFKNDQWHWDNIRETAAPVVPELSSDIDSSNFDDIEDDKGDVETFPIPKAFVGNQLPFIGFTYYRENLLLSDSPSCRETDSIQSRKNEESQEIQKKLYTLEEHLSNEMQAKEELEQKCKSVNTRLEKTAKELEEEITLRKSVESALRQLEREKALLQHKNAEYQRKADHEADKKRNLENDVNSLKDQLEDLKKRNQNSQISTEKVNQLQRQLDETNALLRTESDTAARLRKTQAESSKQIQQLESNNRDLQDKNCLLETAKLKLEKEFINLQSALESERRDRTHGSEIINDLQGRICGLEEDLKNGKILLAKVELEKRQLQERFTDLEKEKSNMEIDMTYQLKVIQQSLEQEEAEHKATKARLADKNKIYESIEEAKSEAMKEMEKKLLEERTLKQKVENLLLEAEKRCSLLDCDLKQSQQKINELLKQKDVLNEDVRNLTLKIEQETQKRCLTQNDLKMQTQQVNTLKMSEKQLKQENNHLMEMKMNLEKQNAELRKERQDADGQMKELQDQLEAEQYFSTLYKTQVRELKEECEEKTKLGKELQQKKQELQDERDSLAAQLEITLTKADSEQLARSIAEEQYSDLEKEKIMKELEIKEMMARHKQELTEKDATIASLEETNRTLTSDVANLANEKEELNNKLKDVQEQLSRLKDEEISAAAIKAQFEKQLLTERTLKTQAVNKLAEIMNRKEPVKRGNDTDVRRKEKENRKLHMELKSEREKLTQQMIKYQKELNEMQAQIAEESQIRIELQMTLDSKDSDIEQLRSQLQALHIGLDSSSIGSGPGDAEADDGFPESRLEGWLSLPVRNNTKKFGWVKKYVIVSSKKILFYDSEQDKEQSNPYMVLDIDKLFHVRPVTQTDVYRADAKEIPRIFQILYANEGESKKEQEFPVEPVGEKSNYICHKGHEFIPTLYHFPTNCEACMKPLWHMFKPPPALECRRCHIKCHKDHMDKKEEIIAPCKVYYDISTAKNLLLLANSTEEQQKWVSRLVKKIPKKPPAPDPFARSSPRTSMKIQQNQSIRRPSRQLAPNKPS
Structure (SMILES),residual activity [1] [%],residual activity [2] [%],residual activity [3] [%],residual activity [4] [%],residual activity [5] [%],residual activity [6] [%],residual activity [7] [%],residual activity [8] [%],residual activity [9] [%],residual activity [10] [%],residual activity [11] [%],residual activity [12] [%],residual activity [13] [%],residual activity [14] [%],residual activity [15] [%],residual activity [16] [%],residual activity [17] [%],residual activity [18] [%],residual activity [19] [%],residual activity [20] [%]
O=C(NC(NC(=S)Nc1ccc(F)c([N+](=O)[O-])c1)C(Cl)(Cl)Cl)C(c1ccccc1)c1ccccc1 (stereo not given),99,102,88,93,103,94,80,94,–,–,–,–,–,–,–,–,–,–,–,–
CSc1nc(-c2ccc(F)cc2)c(-c2ccnc(NC(C)c3ccccc3)c2)[nH]1 (stereo not given),101,96,98,83,–,–,86,69,66,28,100,99,82,74,81,50,40,42,-1,0
COc1ccc(Cl)cc1NC(=O)Nc1cc(C)nc2ccccc12,96,79,–,–,96,92,–,–,93,87,–,–,–,–,–,–,–,–,82,91
O=C(CCCc1ccc(-c2ccccc2F)cc1)Nc1ccc(O)cc1,106,96,85,92,103,100,104,96,91,86,102,102,90,89,111,129,97,86,91,59
O=C1NC(=O)c2c1c1c3ccccc3[nH]c1n1cncc21,88,85,73,71,97,88,37,36,59,33,95,69,58,43,57,24,33,15,93,87
Cn1sc(=O)n(Cc2ccccc2)c1=O,91,83,81,75,79,80,95,93,94,94,–,–,–,–,49,65,99,97,87,87
CCCCc1c(-c2ccc(O)cc2)[nH]c2nccnc12,96,94,–,–,93,82,86,84,45,48,100,99,–,–,42,29,68,44,100,88
CC(C)c1nn(-c2c(Cl)cccc2Cl)c2nc(Cc3ccc(OCCO)cc3)[nH]c(=O)c12,98,96,88,92,106,88,71,49,103,92,103,104,105,56,46,29,88,47,92,82
CC(C)(C)c1nc2c3ccc(F)cc3c3c(=O)[nH]ccc3c2[nH]1,57,58,–,–,–,–,42,37,18,36,75,–,65,55,–,–,25,7,73,69
O=C(c1cc2cc(O)ccc2[nH]1)c1cc2cc(O)ccc2[nH]1,67,24,80,33,–,–,26,10,8,0,39,2,40,9,30,4,13,2,75,73
NC(=O)c1cccc(-c2cc(Nc3ccc(OC(F)(F)F)cc3)ncn2)c1,125,94,–,–,–,–,–,–,–,87,–,–,–,94,57,40,–,–,–,–
O=C1Nc2ccc(Cl)cc2/C1=C/c1cc(Cl)c(O)c(Cl)c1,96,65,61,57,92,90,77,55,91,77,71,57,94,29,68,20,88,36,54,10
c1ccc(-c2cnc(Nc3ccc(OCCN4CCCC4)cc3)s2)cc1,110,81,–,–,–,80,72,58,–,37,–,–,121,66,56,36,–,–,–,–
CC(C)(C)n1nc(Cc2cccc3ccccc23)c2c(N)ncnc21,104,77,110,77,96,94,113,77,11,1,87,73,107,65,112,80,99,85,41,7
Nc1ncnc2c1cnn2-c1ccccc1,92,66,–,80,–,–,–,–,101,91,90,93,–,88,–,–,–,84,83,–
CCCC(=O)Oc1ccc2[nH]c(C(=O)c3cc4ccccc4[nH]3)cc2c1,93,83,102,74,86,90,–,–,94,–,92,98,129,99,122,93,102,90,79,81
